Hits are enriched below; roughly 3.1% of the tested compounds scored in any of these assays.
TR SRC2 fluor cs: alters Texas Red total fluorescence, flagging assay interference; TRb/SRC2 Texas Red total fluorescence interference; Potency, µM (top dose mostly 106 µM); AID 1479; hit rate 0.29% among 280,000; active = well fitted curve in either direction with a large enough effect; inconclusive = small, poorly fitted or top-dose-only effect
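Human TRb ligand-binding domain at 0.6 uM with 20 nM Texas Red SRC2 peptide in Tris buffer containing 1 uM T3 and 5% DMSO, incubated with compound 5 h at ambient temperature. Total fluorescence (555/632 nm) calculated as parallel + 2 × perpendicular.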
Tau fluor cs: counter-screen for tau fibril formation inhibitors; tau K18 P301L Alexa594 fluorescence, heparin fibrillization; Potency, µM (highest dose often 57.7 µM); hit rate 0.93% among 280,000; note: nearly all actives have a fitted effect of over 55% in size
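Human tau K18 P301L (15 uM unlabeled, 0.24 uM Alexa 594-labeled) in 100 mM sodium acetate pH 7 with 20 uM heparin, 6 hr at 37 C. ThT 30 uM added, 1 hr ambient; Alexa 594 FP and total fluorescence read at 555/632 nm.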
TRb SRC2 PPI: TRbeta-SRC2 interaction inhibition | TRbeta-SRC2 peptide binding, fluorescence polarization; receptor liganded with 1 µM T3 | Potency, µM (doses to about 106 µM), most hits filed as inhibitors | hit rate 0.065% among 280,000 | AID 1469; note: nearly all actives have a fitted effect of over 50% in size
Target sequence (P10828 whole entry, looked up): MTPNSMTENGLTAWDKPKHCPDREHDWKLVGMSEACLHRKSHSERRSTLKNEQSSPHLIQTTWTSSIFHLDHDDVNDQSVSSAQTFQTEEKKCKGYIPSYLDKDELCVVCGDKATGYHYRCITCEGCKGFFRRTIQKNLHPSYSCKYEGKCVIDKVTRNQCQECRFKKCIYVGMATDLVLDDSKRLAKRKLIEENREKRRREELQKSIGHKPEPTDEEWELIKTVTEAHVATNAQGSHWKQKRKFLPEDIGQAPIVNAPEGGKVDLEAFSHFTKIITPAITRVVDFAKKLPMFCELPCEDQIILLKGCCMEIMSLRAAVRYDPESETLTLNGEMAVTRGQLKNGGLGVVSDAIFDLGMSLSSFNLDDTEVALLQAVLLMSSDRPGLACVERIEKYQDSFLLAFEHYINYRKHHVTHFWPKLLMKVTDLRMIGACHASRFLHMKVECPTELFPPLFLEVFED
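Each compound concentration gave % activity, normalized to unbound and bound Texas Red SRC2 controls, from polarization read after 5 hr ambient incubation with T3-loaded human TRb LBD.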
Tau FP inhib: blocks human tau fibril formation measured by polarization; K18 P301L tau heparin fibrillization, Alexa594 FP, 6 h; Potency, µM (doses to about 57.7 µM), actives largely listed as inhibitors; hit rate 0.39% among 280,000; P10636; AID 1468; note: nearly all actives have a fitted effect of over 55% in size
Target sequence (P10636 561-689 P618L limits assumed): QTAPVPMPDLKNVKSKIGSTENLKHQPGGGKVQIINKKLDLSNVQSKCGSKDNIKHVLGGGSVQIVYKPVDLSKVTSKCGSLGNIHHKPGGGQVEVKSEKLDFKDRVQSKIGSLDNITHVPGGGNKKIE
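Recombinant K18 P301L […], labeled with Alexa 594 at 0.24 uM over 15 uM unlabeled; heparin inducer 20 uM final; 37 C, 6 hr; FP endpoint.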
Tau fibril ThT: blocks human tau fibril formation measured by thioflavin T; P10636; recombinant tau K18 P301L (four-repeat tau fragment), heparin-induced fibrillization, ThT fluorescence; Potency, µM (series often up to 57.4 µM), most hits filed as inhibitors; hit rate 2.1% among 270,000; AID 1460; note: nearly all actives have a fitted effect of over 55% in size
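Heparin-induced (20 uM) aggregation of recombinant human K18 P301L tau, 15 uM unlabeled with 0.24 uM labeled, pH 7 acetate buffer, 6 hr at 37 C with compound. Fibrils quantified by 30 uM ThT fluorescence after 1 hr ambient incubation.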
A number is an active result; i = inactive; ? = inconclusive; nt = not tested or not shown; [ ] = another dose, or the depositor's remark. Unless noted, calls come from the whole dose curve; as a rule, active = well fitted curve in the direction sought with a large enough effect; inconclusive = small, poorly fitted or top-dose-only effect, or another doubt; inactive = no such curve, though single readings can be large; an effect the other way counts as inactive or inconclusive.

SMILES	TR SRC2 fluor cs	Tau fluor cs	TRb SRC2 PPI	Tau FP inhib	Tau fibril ThT
CN(C)CCNC=C(C(=O)Nc1ccc(Cl)cc1Cl)C(=O)Nc1ccc(Cl)cc1Cl	i	?	i	10µM	i
CC(C)(C)C1CCc2c(sc(NC(=O)CCC(=O)O)c2C(=O)Nc2ccccc2C(F)(F)F)C1 (stereo not given)	i	i	i	i	?
COc1ccc(N=Nc2cnc(C)nc2-c2ccccc2)cc1	i	?	i	i	17.8µM
CC(=O)Nc1ccc(NC2=C(Cl)C(=O)c3ccccc3C2=O)cc1	i	2.2µM[quencher]	i	10µM	2µM
Cc1ccc(SCC(CC(C)C)N2CCN(C)CCC2=O)cc1 (stereo not given)	i	nt	i	nt	nt
COc1ccc(Nc2ccccc2N)cc1	?	i	i	?	?
Cc1cnc(C(=O)Nc2ccc(F)cc2)cn1	i	i	i	i	i
Cc1ccc(Sc2ccc(N3CCCC(C(=O)Nc4ccc(F)c(Cl)c4)C3)nn2)cc1 (stereo not given)	i	i	i	i	i
COc1cccc(C2C3=C(N=c4s/c(=C\c5ccc(OCC(=O)O)cc5)c(=O)n42)c2ccccc2CC3)c1 (stereo not given)	i	i	i	i	22µM
C=CCOC(=O)CC(C)C	i	nt	i	nt	nt
O=C(N/N=C/c1c[nH]c2ccc(Br)cc12)c1ccc2c(c1)OCO2	i	18µM[quencher]	i	?	?
CC1(C(=O)O)NCCc2cc(O)c(O)cc21 (stereo not given)	i	i	i	?	20µM
Cc1cccc(NC(=S)NCCSc2ccc(Cl)cc2)c1	i	10µM[quencher]	i	?	i
COc1cccc(=O)c2c(C)n(CC(=O)c3ccccc3)c(C)c12	i	?	i	i	14µM
O=C(c1cc(-c2ccco2)nn1-c1cccc(Cl)c1)N1CCCCC1	i	i	i	?	28µM
O=[N+]([O-])c1ccc(Nc2c3ccccc3nc3ccccc23)cc1	i	11µM[quencher]	i	?	10µM
O=C1/C(=C\c2ccco2)SC(=S)N1Cc1ccccc1	i	?	i	i	?
O=C(N/N=C/c1ccc(O)cc1)c1[nH]c2ccc(Br)cc2c1-c1ccccc1	i	13µM[quencher]	i	?	i
CCc1ccc(NC(=O)CC2C(=O)N(c3cccc(C)c3)C(=O)N2Cc2ccco2)cc1 (stereo not given)	i	i	i	i	i
COc1cccc(NC2=Nc3cccc4cccc2c34)c1	i	?	i	i	11.2µM
CC1CN(C(=O)CCC(=O)NCc2cccc(Cl)c2)c2ccccc2S1 (stereo not given)	28µM[quencher]	?	i	i	i
O=[N+]([O-])c1ccc(N=Cc2sc3ccccc3c2O)cc1	i	i	i	i	0.71µM
CC1=C(/C=C/C(C)=C/C=C/C(C)=C\CO)C(C)(C)CCC1	i	i	i	i	?
CCOC(=O)c1c(-c2ccccc2)oc2ccc(NS(=O)(=O)c3ccc(C(C)C)cc3)cc12	i	?	i	?	i
CCCN1C(=O)/C(=C/c2nc3ccccc3c(=O)[nH]2)c2cc(C)ccc21	i	20µM[quencher]	i	i	14µM
SMILES	TR SRC2 fluor cs	Tau fluor cs	TRb SRC2 PPI	Tau FP inhib	Tau fibril ThT
NC(=O)C1CCN(S(=O)(=O)c2cc3c(cc2Cl)NC(=O)CO3)CC1	i	i	i	i	i
O=[N+]([O-])c1ccc(N/N=C/c2c[nH]c3ccccc23)cc1	i	7.94µM[quencher]	i	?	3.16µM
CC(=O)Nc1ccc(C2=NNC(=Nc3cccc(S(=O)(=O)N(C)C)c3)SC2)cc1	i	14µM[quencher]	i	?	7.9µM
Oc1ccc(C2Oc3cc(O)cc(O)c3CC2O)cc1 (stereo not given)	i	i	i	i	i
CC1=CC(C)(C)Nc2ccc(OS(=O)(=O)c3ccc(C)cc3)cc21	i	5.01µM[quencher]	i	?	8.91µM
COc1ccccc1CN1C(=O)C(=O)c2cccc(C)c21	i	i	i	i	i
CCOc1ccc(NS(=O)(=O)c2ccc3[nH]cc(C(=O)NCc4ccccc4)c(=O)c3c2)cc1	i	?	i	3.55µM	i
O=C(CSCc1cccc(Br)c1)N=Nc1c(O)[nH]c2ccccc12	i	?	i	?	?
CC1CCCN(S(=O)(=O)c2ccc(C(=O)Nc3ccccc3-c3nc4ccccc4[nH]3)cc2)C1 (stereo not given)	i	?	i	?	i
COc1ccc(Cl)cc1NS(=O)(=O)c1ccc2[nH]c3c(c2c1)CCCC3	i	8.9µM[quencher]	i	i	i
CC(=O)Nc1ccc2cc3ccc(NC(C)=O)cc3nc2c1	i	?	i	i	7.94µM
COC(=O)c1ccc(NC(=S)Nc2ccc(O)cc2)cc1	i	i	i	i	i
CSc1cccc(Nc2cc(C(=O)NCCCN(C)c3ccccc3)c3ccccc3n2)c1	i	2.8µM[quencher]	i	i	i
CCCOc1cccc(NC(=O)c2c(-c3ccccc3Cl)noc2C)c1	i	i	i	?	i
O=[N+]([O-])c1ccccc1N/N=C/c1c[nH]c2ccccc12	i	3.5µM[quencher]	i	i	3.2µM
C=CCS/C(N)=N\N=C\c1cc(Br)cc([N+](=O)[O-])c1O	i	?	i	i	13µM
O=C(Cc1ccccc1Cl)NC1(O)C(=O)c2ccccc2C1=O	i	i	i	?	2.8µM
CCCCCn1c(=O)c(C(=O)c2ccccc2)nc2ccccc21	i	i	i	i	i
C=CCOc1ccccc1CNc1cccc(F)c1	i	?	i	i	?
O=C1CC(=O)N(Cc2cccs2)C(=O)N1	i	i	i	?	20µM
Cc1ccc(Nc2nc(N)c([N+](=O)[O-])c(NCCO)n2)cc1	i	i	i	i	?
CC(C(=O)O)N1C(=O)/C(=C/C=C/c2ccco2)SC1=S (stereo not given)	?	?	i	?	8.9µM
C=Cc1ccc(C=C)cc1	i	nt	i	nt	nt
COc1ccc(N(Cc2ccccc2)C(=O)c2nc(S(C)(=O)=O)ncc2Cl)cc1	i	i	i	i	i
Clc1nnc(N/N=C/c2ccccc2)c2ccccc12	i	?	i	?	?
CCOc1ccc(NC(=O)Cn2sc3nc(C)cc(C)c3c2=O)cc1	i	i	i	20µM	12.6µM
CC(C)(C)c1cc(-c2nc(N)nc(N)n2)cc(C(C)(C)C)c1	i	i	i	28µM	?
CC(=O)N1CCc2nc3sc(C(=O)c4ccc(F)cc4)c(N)c3c(C(F)(F)F)c2C1	i	i	i	i	4.5µM
CCOc1ccc(NC(=O)CCn2c(-c3ccc(F)cc3)cc(C(C)=O)c2C)cc1	i	i	i	i	i
CCOC(=O)c1ccc(NC(=O)Cn2c3ncccc3c(=O)n2-c2ccc(C)c(C)c2)cc1	i	?	i	?	i
